We go through twelve molecules from the supplement of paper PMC10037445.

Assay [1] concerns RAW-Dual. The experiment in a line: NF-kB SEAP reporter activity, fold change vs agonist alone; higher = enhanced NF-kB activity. The note with it: library stock concentration (final ~1000-fold dilution): 10 mM. In a few lines:
(§1)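 Library stock was pin-tooled at 50 nL into 384-well plates of RAW-Dual macrophages (50,000 cells/well, DMEM), followed 1 h later by a PRR agonist, and the cells were kept at 37 °C, 5% CO2. Supernatant collected after 20 hours was read for IRF by QuantiLuc luminescence and for NF-κB by QuantiBlue absorbance at 620 nm. Reporter activity is fold change over agonist-alone wells, and a well counted as cytotoxic when its IncuCyte confluency was below 70% of agonist controls in both mask sets.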

Assay [2] concerns RAW-Dual. The assay can be described thus: NF-kB SEAP reporter activity, fold change vs agonist alone; cytotoxicity flag (confluency mask): not cytotoxic; higher = enhanced NF-kB activity. In a few lines: as §1
Assay [3] concerns RAW-Dual. The assay can be described thus: NF-kB SEAP reporter activity, fold change vs agonist alone; cytotoxicity flag (confluency mask): cytotoxic (confluency <70% of control); higher = enhanced NF-kB activity. The gist of the method: as §1
The mark [4] stands for this setting: cytotoxicity flag (confluency mask): not cytotoxic, agonist: Imiquimod (TLR7) […].
The mark [5] stands for this setting: cytotoxicity flag (confluency mask): not cytotoxic, agonist: MPLA (TLR4) […].
The mark [6] stands for this setting: agonist: ODN 1826 (TLR9) 0.5 ug/mL.
Where [7] appears, read: agonist: Pam2CSK4 (TLR2/6) 0.1 ug/mL.
The mark [8] stands for this setting: agonist: Pam3CSK4 (TLR2/1) 0.1 ug/mL.

Several values for one entry are separate records, joined by “and”; a condition that tells them apart may be missing. Equal values may be shown once. Over roughly 2,900 compounds, “NF-kB SEAP reporter activity, fold change vs agonist alone” has its median near 0.99; the highest 2% begin near 2.6. The list comes from a sample in which the highest values are over-represented; it also holds similar structures and randomly drawn compounds.

On to `CCOC(=O)C(CCc1ccccc1)NC(C)C(=O)N1C(=O)N(C)CC1C(=O)O.Cl` (stereo not drawn), for which the results for the “NF-kB SEAP reporter activity” value in assay [1] (setting [4]) and in assay [1] (setting [5]) were 0.962 and 0.927, respectively.

Turning to `CCOC(=O)C(CCc1ccccc1)NC(C)C(=O)N1C(=O)N(C)CC1C(=O)O.Cl` (stereo not drawn) (library stock concentration (final ~1000-fold dilution): 10 mM), the “NF-kB SEAP reporter activity” value is 1.2 in assay [2] (agonist: LPS (TLR4) 0.1 ug/mL), 0.98 in assay [2] (setting [6]), 0.83 in assay [2] (setting [7]) and 1.03 in assay [2] (setting [8]).

Take `CCC(C)C(=O)OC1CCC=C2C=CC(C)C(CCC3CC(O)CC(=O)O3)C21` (stereo not drawn) (library stock concentration (final ~1000-fold dilution): 10 mM): the “NF-kB SEAP reporter activity” value in assay [2] (agonist: LPS (TLR4) 0.1 ug/mL) stood at 3.69; in assay [2] (setting [6]), 2.68; in assay [2] (setting [7]) it was 1.45; in assay [2] (setting [8]) it was 2.12.

For the molecule `CCC(C)C(=O)OC1CC(C)C=C2C=CC(C)C(CCC3CC(O)CC(=O)O3)C21` (stereo not drawn) (library stock concentration (final ~1000-fold dilution): 10 mM), the “NF-kB SEAP reporter activity” value was 3.33 in assay [2] (agonist: LPS (TLR4) 0.1 ug/mL), 2.62 in assay [2] (setting [6]), 1.93 in assay [2] (setting [7]) and 3.02 in assay [2] (setting [8]).

In the case of `CCC(C)C(=O)OC1CC(O)C=C2C=CC(C)C(CCC(O)CC(O)CC(=O)O)C21` (stereo not drawn) (library stock concentration (final ~1000-fold dilution): 10 mM), the “NF-kB SEAP reporter activity” value in assay [2] (agonist: LPS (TLR4) 0.1 ug/mL) was 1.01 and 1.04; in assay [2] (setting [6]), 1 and 1.02; in assay [2] (setting [7]), 1.08 and 1.05; in assay [2] (setting [8]), 0.841 and 1.15.

For the molecule `CCC(C)(C)C(=O)OC1CC(C)C=C2C=CC(C)C(CCC3CC(O)CC(=O)O3)C21` (stereo not drawn) (library stock concentration (final ~1000-fold dilution): 10 mM), the “NF-kB SEAP reporter activity” value in assay [3] (agonist: LPS (TLR4) 0.1 ug/mL) is 2.35; in assay [3] (setting [6]) it was 2.44; in assay [3] (setting [7]) it was 2.12; in assay [3] (setting [8]) it was 3.35.

In the case of `CCC(C)C(=O)OC1CCC=C2C=CC(C)C(CCC3CC(O)CC(=O)O3)C21` (stereo not drawn), the figures for the “NF-kB SEAP reporter activity” value in assay [1] (setting [4]) and in assay [1] (setting [5]) were 2.3 and 1.97, respectively.

For the molecule `CCC(C)(C)C(=O)OC1CC(C)C=C2C=CC(C)C(CCC3CC(O)CC(=O)O3)C21` (stereo not drawn), the “NF-kB SEAP reporter activity” value in assay [1] (cytotoxicity flag (confluency mask): cytotoxic (confluency <70% of control), agonist: Imiquimod (TLR7) […]) was 2.53; in assay [1] (cytotoxicity flag (confluency mask): cytotoxic (confluency <70% of control), agonist: MPLA (TLR4) […]), 1.95.

Take `CCC(C)C(=O)OC1CC(C)C=C2C=CC(C)C(CCC3CC(O)CC(=O)O3)C21` (stereo not drawn): the results for the “NF-kB SEAP reporter activity” value in assay [1] (setting [4]) and in assay [1] (setting [5]) were 2.54 and 1.94, respectively.

In the case of `CC(C)(Cc1ccc2ccccc2c1)NCC(O)COc1cccc(Cl)c1C#N` (stereo not drawn) (library stock concentration (final ~1000-fold dilution): 10 mM), the “NF-kB SEAP reporter activity” value in assay [2] (agonist: LPS (TLR4) 0.1 ug/mL) amounted to 0.273; in assay [2] (setting [6]), 0.962; in assay [2] (setting [7]), 0.164; in assay [2] (setting [8]), 1.03.

Regarding `CC(C)(Cc1ccc2ccccc2c1)NCC(O)COc1cccc(Cl)c1C#N` (stereo not drawn), the “NF-kB SEAP reporter activity” value in assay [1] (setting [4]) is 0.896; in assay [1] (setting [5]), 0.972.

As for `CCCCCCCCCC(=O)NC(Cc1c[nH]c2ccccc12)C(=O)NC(CC(N)=O)C(=O)NC(CC(=O)O)C(=O)NC1C(=O)NCC(=O)NC(CCCN)C(=O)NC(CC(=O)O)C(=O)NC(C)C(=O)NC(CC(=O)O)C(=O)NCC(=O)NC(CO)C(=O)NC(C(C)CC(=O)O)C(=O)NC(CC(=O)c2ccccc2N)C(=O)OC1C` (stereo not drawn) (library stock concentration (final ~1000-fold dilution): 10 mM), the “NF-kB SEAP reporter activity” value in assay [2] (agonist: LPS (TLR4) 0.1 ug/mL) is 1.33; in assay [2] (setting [6]) it was 1.01; in assay [2] (setting [7]), 1.05; in assay [2] (setting [8]), 1.19.
